For 45 molecules, activity change, negative = inhibition results are on record in PubChem BioAssay AID2107 (National Center for Advancing Translational Sciences (NCATS), 2009).

Among all 240,000 compounds or so, about 20 (0.008%) were called active. About 1% were inconclusive and are not listed. The call rests on the fitted dose curve; in most records, active means well fitted inhibition curve with a large enough effect; inconclusive means small, poorly fitted or top-dose-only effect, or effect the other way; inactive means flat fitted curve, though single readings scatter. Not all results are given here. Peptide text beside a SMILES is read from it.

Alpha-galactosidase A (Homo sapiens), sequence (P06280 32-429 limits assumed): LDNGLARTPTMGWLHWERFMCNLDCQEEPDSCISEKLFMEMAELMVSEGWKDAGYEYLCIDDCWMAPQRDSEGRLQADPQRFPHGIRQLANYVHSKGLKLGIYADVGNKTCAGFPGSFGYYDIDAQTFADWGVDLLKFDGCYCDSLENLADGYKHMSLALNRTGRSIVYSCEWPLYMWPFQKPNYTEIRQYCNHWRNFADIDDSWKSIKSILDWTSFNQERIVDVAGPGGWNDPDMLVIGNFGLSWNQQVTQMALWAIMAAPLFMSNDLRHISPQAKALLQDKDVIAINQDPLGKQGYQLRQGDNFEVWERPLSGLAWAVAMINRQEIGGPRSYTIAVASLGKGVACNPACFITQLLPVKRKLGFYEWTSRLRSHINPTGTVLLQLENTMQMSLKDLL

This experiment deals with Alpha-galactosidase A (Homo sapiens) (UniProt P06280). The experiment in a line: qHTS Assay for Inhibitors and Activators of Human alpha-Galactosidase From Spleen Homogenate.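 Further: 0% = enzyme with vehicle and -100% = no enzyme basal signal.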 The settings on record: 4MU-alpha-Gal fluorescence, 40 min; series mostly up to 80 µM. An excerpt:
NIH Chemical Genomics Center [NCGC] NIH Molecular Libraries Probe Production Centers Network [MLPCN] MLPCN Grant: R03 MH084842-01 Assay Submitter (PI): Wei Zheng NCGC Assay Overview: Alpha-galactosidase is a homodimeric glycoprotein that hydrolyzes the terminal alpha-galactosyl moieties from glycolipids and glycoproteins. Deficiency of this enzyme results in Fabry Disease with progressive accumulation of globotriaosylceramide and other glycosphingolipids in vascular endothelial cells that causes renal failure, myocardial infarction and stroke, and premature death in patients. It has been reported that the improper folding and trafficking of alpha-galactosidase resulting from genetic mutations may account for a significant number of Fabry patients. […] We optimized this alpha-galactosidase assay in 1536-well plate format for identification of novel small molecule inhibitors or activators with structures other than the sugar analogs in order to develop new pharmacological chaperones. In particular, this assay is directed towards discovering compounds active in more natural setting, tissue homogenate, that may have been missed by screens of the purified enzyme under more stringent conditions.
NCGC Assay Protocol Summary: This is a fluorogenic enzyme assay with 4-methylumbelliferyl-alpha-D-galactopyranoside as the substrate and human spleen homogenate containing alpha-galactosidase as the enzyme preparation. Upon hydrolysis of this fluorogenic substrate, the resulting product, 4-methylumbelliferone (which excites at 365 nm and emits at 440 nm) can be detected by a fluorescence plate reader. Data were normalized to the controls for basal activity (without enzyme) and 100% activity (with enzyme). The AC50 values were determined from concentration-response data modeled with the standard Hill equation. Assay buffer: 50 mM citric acid (titrated with potassium phosphate to pH 5.0), 0.01% Tween-20 (pH 5.0 is an optimal condition for this enzyme assay) 1536-well assay protocol for the alpha-galactosidase from human spleen homogenate: (1) Add 2 ul/well spleen homogenate (1 ug) (2) Add 23 nL compounds in DMSO solution. The final titration was 0.5 nM to 58 uM. (3) Add 2 ul of substrate (1 mM final) (4) Incubate at 37C for 40 min (5) Add 2 ul stop solution (1M NaOH and 1M Glycine mixture, pH 10) (6) Detect the assay plate in a ViewLux plate reader (PerkinElmer) with Ex=365 nm and Em=440nm. Keywords: Alpha-galactosidase, Fabry Disease, pharmacological chaperone, chaperone therapy, high throughput screening, alpha- galactosidase inhibitor, MLSMR, MLSCN, NIH Roadmap, qHTS and NCGC
In general terms: qHTS replaces the single test concentration by a dilution series.
With `CCn1c2ccccc2c2cc(NC(=O)Nc3ccc([N+](=O)[O-])cc3C)ccc21`, the activity change, negative = inhibition result is “inactive”.
As for `COc1ccc(NC(=O)CSc2nnc(-c3ccccc3F)n2C2CC2)cc1S(N)(=O)=O`, the entry is “inactive”.
As for `Cc1cc(C(=O)COc2ccccc2[N+](=O)[O-])c(C)n1-c1cccc(S(=O)(=O)N2CCOCC2)c1`, the entry is “inactive”; as for `Oc1ccc(-c2c(-c3ccccc3)nn3c(C(F)(F)F)cc(C(F)(F)F)nc23)cc1`, “inactive”; as for `CCCn1c(C)nc2c(NCCCCN(CC)CC)nc(C)nc21`, “inactive”.
With `COc1ccc(C2=Nn3c(nnc3-c3ccccc3O)SC2)cc1`, the activity change, negative = inhibition result was “inactive”.
For `O=C(Cc1coc2ccc3ccccc3c12)NCc1cccs1` the value was “inactive”.
As for `O=C(CSC(=S)N1CCCCC1)c1c(F)cccc1F`, the entry is “inactive”; as for `O=c1c([N+](=O)[O-])cccn1Cc1ccc(F)cc1Cl`, “inactive”.
As for `CCc1nnc(NC(=O)C2CC(=O)N(c3ccc4c(c3)OCCO4)C2)s1` (stereo not given), the entry is “inactive”; as for `CCOC(=O)N1CCN(C(=O)c2ccccc2N(Cc2ccccc2)S(=O)(=O)c2ccc(OC)cc2)CC1`, “inactive”.
Regarding `O=S(O)S(=O)(=O)O`, the activity change, negative = inhibition result was “inactive”.
As for `COc1c(O)c2c(=O)cc(OC)c3c4c(OC)cc(=O)c5c(O)c(OC)c6c(c(c1C[C@@](C)(O)[C@H]6C(C)=O)c23)c54`, the entry is “inactive”; as for `NC(=O)C1(C(N)=O)OC1c1ccc(Cl)cc1Cl` (stereo not given), “inactive”; as for `C/C(=N/N1CCN(Cc2cccc3ccccc23)CC1)c1cccnc1`, “inactive”.
As for `COc1ccc(N(C(=O)c2ccc(C)cc2)S(=O)(=O)c2cccs2)cc1`, the entry is “inactive”; as for `C[C@H]1CC[C@H](C(=O)O)N[C@@H]1c1ccc(C#Cc2ccccc2)cc1`, 7.47% [at 17.5 µM] (inactive); as for `COc1ccc(-c2cn3ccc(C)cc3n2)cc1`, “inactive”.
As for `CCN(CC)CCOCCOc1ccc(Cl)c2ccccc12`, the entry is “inactive”; as for `Cc1noc(C)c1-c1ccc2ncnc(NC(C)c3ccco3)c2c1` (stereo not given), “inactive”; as for `Nc1ncnc2c1ncn2C1CC(O)C(CO)O1` (stereo not given), “inactive”.
Regarding `O=C(Nc1ccc2c(c1)OCO2)c1sc2cc(Cl)ccc2c1Cl`, the activity change, negative = inhibition entry is “inactive”.
For `C/C(=N\NC(=O)c1ccc(C)cc1)C1C(=O)c2ccccc2C1=O`, the activity change, negative = inhibition entry is “inactive”.
As for `COc1ccccc1N1CCN(C(=O)c2ccc(Cl)c(S(=O)(=O)N3CCCC3)c2)CC1`, the entry is “inactive”.
As for `CCOC(OCC)OCC`, the entry is “inactive”; as for `Cc1ccc(C)c2[nH]c(=O)c(CN(Cc3cccnc3)C(=S)NCc3ccco3)cc12`, “inactive”.
Take `Cc1ccc(CNC(=O)C2(C(F)(F)F)C/C(=C\CCO)CCCO2)o1` (stereo not given): the activity change, negative = inhibition result is “inactive”.
As for `COc1cccc(NC(=O)CC2C(=O)NCCN2C(=S)Nc2ccc(F)cc2)c1` (stereo not given), the entry is “inactive”; as for `Cc1ccc(SCC(CC(C)C)N2CCN(CCc3ccccc3)CCC2=O)cc1` (stereo not given), “inactive”.
For `COC(=O)c1sc(=S)n(-c2ccc(Cl)cc2)c1C` the value was “inactive”; for `COC(=O)c1ccc([C@@H](O)[C@H](C)C(=O)CC(=O)OC(C)(C)C)cc1`, “inactive”.
As for `C[C@@H](O)[C@@H]1NC(=O)[C@H](CCCCN)NC(=O)[C@H](Cc2c[nH]c3ccccc23)NC(=O)[C@H](Cc2ccccc2)NC(=O)[C@H](Cc2ccccc2)NC(=O)[C@H](CC(N)=O)NC(=O)[C@H](CCCCN)NC(=O)[C@@H](NC(=O)[C@@H]2CCCN2)CSSC[C@@H](C(=O)N[C@@H](CCCCN)C(=O)O)NC(=O)[C@H](CO)NC(=O)[C@H](CO)NC(=O)[C@H](Cc2ccccc2)NC1=O` (HELM PEPTIDE1{P.C.K.N.F.F.W.K.T.F.S.S.C.K}$PEPTIDE1,PEPTIDE1,2:R3-13:R3$$$V2.0), the entry is “inactive”.
`Cc1ccccc1N1CCN(Cc2nc(Cc3ccccc3F)no2)CC1`: the activity change, negative = inhibition entry is “inactive”.
For `O=c1cc(-c2ccc(O)cc2)oc2c(-c3cc(-c4cc(=O)c5c(O)cc(O)cc5o4)ccc3O)c(O)ccc12` the value was “inactive”.
As for `O=C(CSc1nc(O)c(Cc2ccccc2)c(=O)[nH]1)Nc1nc2c(s1)CCCC2`, the entry is “inactive”.
As for `CCOC(=O)C1=C(CN2CCc3ccccc32)NC(=O)NC1c1ccc(Cl)cc1` (stereo not given), the entry is “inactive”; as for `C=CCOC(=O)C(=C)C`, “inactive”; as for `COc1ccc(-c2ccc(C3C4C=CCCC4(C)C(=O)N3Cc3ccccc3)c(F)c2)cc1OC` (stereo not given), “inactive”.
With `Cc1cccc(CNc2ccnc(-c3cccnc3)n2)c1`, the activity change, negative = inhibition entry is “inactive”.
Take `OCCC(O)CO` (stereo not given): the activity change, negative = inhibition result was “inactive”.
For `C/C=C/c1ccc(OCC(O)CN2CCCCCCC2)c(OC)c1` (stereo not given) the value was “inactive”.
For `Cc1ccc(N(C(=O)c2ccc(S(=O)(=O)N(C)C)cc2)C2C=CS(=O)(=O)C2)cc1` (stereo not given) the value was “inactive”; for `CC[C@H](C)[C@H](NC(=O)[C@H](CCCNC(=N)N)NC(=O)[C@H](CCCNC(=N)N)NC(=O)[C@H](CC(C)C)NC(=O)[C@H](Cc1ccccc1)NC(=O)CNC(=O)CNC(=O)[C@@H](N)Cc1ccc(O)cc1)C(=O)N[C@@H](CCCNC(=N)N)C(=O)N1CCC[C@H]1C(=O)N[C@@H](CCCCN)C(=O)N[C@@H](CC(C)C)C(=O)N[C@@H](CCCCN)C(=O)N[C@@H](Cc1c[nH]c2ccccc12)C(=O)N[C@@H](CC(=O)O)C(=O)N[C@@H](CC(N)=O)C(=O)N[C@@H](CCC(N)=O)C(=O)O`, “inactive”.
As for `CC(C)=CCC[C@]1(C)[C@@H](CC=C(C)C)C[C@@]2(CC=C(C)C)C(=O)[C@]1(C(=O)C(C)C)C(=O)C(CC=C(C)C)=C2O`, the entry is “inactive”.
As for `COC(=O)C(CC(C)C)NS(=O)(=O)c1cc(Br)ccc1Br` (stereo not given), the activity change, negative = inhibition result is “inactive”.
